Several values for one entry are separate records, joined by “and”; a condition that tells them apart may be missing. Equal entries are not always repeated. Results filed as inconclusive are left out. Values without a mark were called inactive. Activity calls are given as the source filed them. Calls follow the shape of the dose curve; as a rule, active = well fitted inhibition curve with a large enough effect; inconclusive = small, poorly fitted or top-dose-only effect; inactive = flat fitted curve, though single readings scatter.

One assay relates to P93_24. Nature of the assay: qHTS profiling for inhibitors of Plasmodium falciparum proliferation (AID 504749).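 Also: 0% = DMSO vehicle and full inhibition = artemisinin control.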 As to conditions: P. falciparum in erythrocytes, SYBR Green DNA, 72 h; series mostly up to 28.7 µM. An outline of the steps: (§1)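 Infected RBCs, 0.3% parasitemia/2.5% Hct final; cpd 72 h, 37 C, 5% CO2; lysis buffer with saponin/triton/SYBR Green I, o/n RT dark; FI 485/535; norm. to artemisinin (0.29 uM) and DMSO.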
In general terms: Quantitative high-throughput screening tests each substance at several concentrations.

For a further assay, the system named is P94_40. The description is as above. As to conditions: P. falciparum in erythrocytes, SYBR Green DNA, 72 h; series mostly up to 28.7 µM. An outline of the steps:
as §1

The next assay has as its system PAD. The description is as above. As to conditions: P. falciparum in erythrocytes, SYBR Green DNA, 72 h; series mostly up to 28.7 µM. The gist of the method: as §1
A further assay has as its system PC15. The assay is described as above. As to conditions: P. falciparum in erythrocytes, SYBR Green DNA, 72 h; series mostly up to 28.7 µM. The gist of the method:
as §1

Another assay deals with PC26. Described as above. As to conditions: P. falciparum in erythrocytes, SYBR Green DNA, 72 h; series mostly up to 28.7 µM. The gist of the method:
as §1

For another assay, the system named is PC49. The assay is described as above. As to conditions: P. falciparum in erythrocytes, SYBR Green DNA, 72 h; series mostly up to 28.7 µM. The gist of the method: as §1
For the next assay, the system named is SC27B. The assay is described as above. As to conditions: P. falciparum in erythrocytes, SYBR Green DNA, 72 h; series mostly up to 28.7 µM. The gist of the method:
as §1

For the next assay, the system named is TAB109. The description is as above. As to conditions: P. falciparum in erythrocytes, SYBR Green DNA, 72 h; series mostly up to 28.7 µM. An outline of the steps:
as §1

In a further assay the test system is TAB113. Described as above. As to conditions: P. falciparum in erythrocytes, SYBR Green DNA, 72 h; series mostly up to 28.7 µM. An outline of the steps: as §1
Another assay has as its system TAB165. The description is as above. As to conditions: P. falciparum in erythrocytes, SYBR Green DNA, 72 h; series mostly up to 28.7 µM. The gist of the method:
as §1

In a further assay the test system is W2. The assay is described as above. As to conditions: P. falciparum in erythrocytes, SYBR Green DNA, 72 h; series mostly up to 28.7 µM. An outline of the steps: as §1
Another assay has as its system CRL-7250. In words: Cytotoxic Profiling of Annotated Libraries Using Quantitative High-Throughput Screening (AID 1296008). Also: potency is read from the fitted curve at half-maximal effect. As to max response: % is scaled to controls: 0 for no effect and ±100 for the full control effect. As to conditions: Five cell lines viability, CellTiter-Glo ATP luminescence, 48-72 h; max response: hits give low values. An outline of the steps:
(§2)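 Cytotoxicity was measured as CellTiter-Glo ATP luminescence, read after 10 min at room temperature. Compound treatment of the cells lasted 48 or 72 hr at 37 degrees Celsius in a qHTS format.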
(In general: ATP-based viability assays read luminescence as a measure of living cells.)

Another assay has as its system HEK293. Described as above. As to conditions: Five cell lines viability, CellTiter-Glo ATP luminescence, 48-72 h; max response: hits give low values. An outline of the steps:
as §2

Assay [1] relates to HaCat. Described as above. As to conditions: Five cell lines viability, CellTiter-Glo ATP luminescence, 48-72 h; max response: hits give low values. An outline of the steps:
as §2

A further assay concerns KB-3-1. The description is as above. As to conditions: Five cell lines viability, CellTiter-Glo ATP luminescence, 48-72 h; max response: hits give low values. An outline of the steps: as §2
A further assay has as its system NIH3T3. The description is as above. As to conditions: Five cell lines viability, CellTiter-Glo ATP luminescence, 48-72 h; max response: hits give low values. An outline of the steps: as §2
The subject of assay [2] is HACAT. In words: qHTS assay to identify novel small-molecules to repurpose for Merkel cell carcinoma treatment (AID 1296009). As to conditions: MCC and control cell lines, CellTiter-Glo viability, 72 h; at 44.8 µM (top of the series) unless noted. An outline of the steps:
(§3)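 72 hr, 37 degree celsius; NPC 8-pt / MIPE 11-pt dose response; compound pinned in DMSO; CellTiter-Glo, 10 min RT, luminescence; normalized to no-cell and DMSO controls.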

The test system of another assay is MCC-13. The assay is described as above. As to conditions: MCC and control cell lines, CellTiter-Glo viability, 72 h; series mostly up to 46 µM. The gist of the method:
as §3

For the next assay, the system named is MCC-26. The assay is described as above. As to conditions: MCC and control cell lines, CellTiter-Glo viability, 72 h; series mostly up to 46 µM. The gist of the method:
as §3

The next assay deals with HEK293T. Described as above. As to conditions: MCC and control cell lines, CellTiter-Glo viability, 72 h; at 44.8 µM (top of the series) unless noted. An outline of the steps:
as §3
Also: nearly all actives have a fitted effect of over 60% in size.

For the compound `N#CC(c1ccc(Cl)cc1)c1c(Cl)cc(-n2ncc(=O)[nH]c2=O)cc1Cl` (centres undefined), the Potency entry in the assay on P93_24, in the assay on P94_40, in the assay on PAD, in the assay on PC26, with SC27B and with TAB109 was “inactive” each time. Also, the Potency result in the assay on TAB113, in the assay with TAB165, with W2, in the assay on MCC-13 and in the assay on MCC-26 was “inactive” each time. The compound was classed as inactive in the assay on PC15, in the assay on PC49, in the assay with HaCat [1] and in the assay with HACAT [2]. Further, the max response in the assay on CRL-7250 was -3.43%; in the assay with HEK293 it was -4.97%; in the assay with KB-3-1, 0.338%; in the assay with NIH3T3 it was -0.315%.

`C=C1c2cccc(O)c2C(O)=C2C(=O)[C@@]3(O)C(O)=C(C(N)=O)C(=O)[C@@H](N(C)C)[C@@H]3[C@@H](O)[C@H]12`: the Potency result in the assay on P94_40, in the assay with PAD, with PC26, in the assay on SC27B, with TAB109 and with TAB113 was “inactive” throughout. In addition, the Potency result in the assay with MCC-13 and with MCC-26 was “inactive” in each case. The call with PC15, in the assay on PC49, in the assay with HaCat [1] and with HACAT [2] was inactive. Also, the max response was -8.75% in the assay with CRL-7250, 0.32% with HEK293, 1.29% in the assay on KB-3-1 and -2.7% with NIH3T3.

Turning to `CC(C)=CCCC(C)=CCCC(C)=CCCC(C)=CCCC(C)=CCCC(C)=CCCC(C)=CCCC(C)=CCCC(C)=CCO`, the max response with CRL-7250 was 0.939%; in the assay with HEK293 it was -3.76%; in the assay on HaCat [1], 1.51%; in the assay on KB-3-1 it was 4.17%; in the assay on NIH3T3 it was -3.52%. Moreover, the Potency entry in the assay on MCC-13 and with MCC-26 was “inactive” in each case.

Turning to `CC(C)CN(C[C@H](O)[C@H](Cc1ccccc1)NC(=O)O[C@H]1CCOC1)S(=O)(=O)c1ccc(N)cc1`, the max response in the assay with CRL-7250 is 0.909%; with HEK293 it was -14.4%; in the assay with HaCat [1] it was -15.1%; with NIH3T3, 1.75%. For the same compound, the result in the assay with KB-3-1 was inactive. Besides, the Potency entry in the assay on MCC-13 and in the assay with MCC-26 was “inactive” each time.

Regarding `COc1cc(C=CC(=O)O)ccc1O`, the max response with CRL-7250 was 1.23%; in the assay on HEK293, -0.866%; in the assay with HaCat [1] it was -11.1%; with KB-3-1, 4.21%. Moreover, the outcome in the assay on NIH3T3 was inactive. For the same compound, the Potency entry in the assay with MCC-13 and in the assay on MCC-26 was “inactive” throughout.

For the compound `COc1ccc2ccc(=O)oc2c1CC=C(C)C`, the max response in the assay with CRL-7250 is -22%; with HEK293, -5%; with HaCat [1], -6.16%; in the assay with NIH3T3, -31.4%. Moreover, in the assay on KB-3-1, the compound was classed as inactive. In addition, the Potency entry with MCC-13 and in the assay with MCC-26 was “inactive” each time.

For `CC(C)C[C@@H](N)[C@H](O)C(=O)N[C@H](C(=O)N[C@H](C(=O)N[C@@H](CC(=O)O)C(=O)O)C(C)C)C(C)C`, the max response was 3.99% in the assay on CRL-7250; 3.01% in the assay with HEK293; 1.98% in the assay on HaCat [1]; 4.23% with KB-3-1; 1.99% in the assay with NIH3T3. Further, the Potency entry in the assay with MCC-13 and in the assay on MCC-26 was “inactive” in each case.

For the compound `CNC(=O)[C@H](CC1=CN=C2C=CCC=C12)NC(=O)[C@@H](CC(=O)NO)CC(C)C`, the max response in the assay with CRL-7250 was -4.69%; in the assay on HEK293 it was 4.44%; with HaCat [1] it was -12.2%; with KB-3-1, 8.99%; in the assay on NIH3T3, -0.494%. Besides, the Potency result with MCC-13 and in the assay with MCC-26 was “inactive” each time.

`CC[C@H](C)C(=O)O[C@H]1C[C@H](O)C=C2C=C[C@H](C)[C@H](CC[C@@H](O)C[C@@H](O)CC(=O)O)[C@H]21`: the max response in the assay on CRL-7250 is -6.33%; with HEK293 it was 0.44%; with HaCat [1], -9.82%; in the assay with KB-3-1 it was 7.09% and -6.87%; with NIH3T3, -3.34%. For the same compound, the Potency result in the assay with MCC-13 and in the assay with MCC-26 was “inactive” each time.

For `CCCCOCCOc1nc(-c2ccc(C(=O)O)c(F)c2)sc1C`, the max response was -34.6% in the assay with CRL-7250; -11.4% in the assay with HEK293; -22% in the assay on HaCat [1]; -5.21% in the assay with KB-3-1; -20.6% with NIH3T3. The Potency entry with MCC-13 and in the assay with MCC-26 was “inactive” each time.

With `COc1cccc(OC)c1-c1cc(C(=O)NC2(C(=O)O)C3CC4CC(C3)CC2C4)nn1-c1ccnc2cc(Cl)ccc12` (centres undefined), the values for the max response with CRL-7250, in the assay with HEK293 and in the assay on HaCat [1] were -4.21%, -21.7% and -12%, respectively. Besides, the outcome with KB-3-1 and in the assay on NIH3T3 was inactive. Further, the Potency entry in the assay with MCC-13 and with MCC-26 was “inactive” each time.

For `O[C@@H](COc1cccc2ncccc12)CN1CCN(C2c3ccccc3[C@@H]3[C@H](c4ccccc42)C3(F)F)CC1` (some centres undefined), the outcome in the assay with CRL-7250 and in the assay on NIH3T3 was inactive. For the same compound, the Potency with HEK293 is 10.6 µM (active) and 18.4 µM (active). The figures for the max response in the assay with HaCat [1] and with KB-3-1 were -3.25% and 2.31%, respectively. Moreover, the Potency result in the assay on MCC-13 and in the assay on MCC-26 was “inactive” each time.

In the case of `CCOC(=O)N1c2ccc(C(F)(F)F)cc2[C@@H](N(Cc2cc(C(F)(F)F)cc(C(F)(F)F)c2)C(=O)OC)C[C@H]1CC`, in the assay with CRL-7250, the Potency was 14.8 µM (active). Also, the max response in the assay on HEK293 was -0.609%; with HaCat [1] it was 3.49%; with KB-3-1, 1.68%. Besides, the compound was classed as inactive with NIH3T3. In addition, the Potency result with MCC-13 and in the assay with MCC-26 was “inactive” throughout.

For the compound `Cc1cc(C(C)Nc2ccccc2)c2nc(N3CCOCC3)cc(=O)n2c1` (centres undefined), the max response is -10.1% with CRL-7250; -5.74% and -23.1% in the assay with HEK293; -24% in the assay with HaCat [1]. Further, the call with KB-3-1 was inactive. Moreover, the Potency in the assay on NIH3T3 was 4.61 µM (active). The Potency result in the assay with MCC-13 and in the assay with MCC-26 was “inactive” each time.

`CC[C@H](C=C[C@@H](C)[C@H]1CC[C@H]2[C@@H]3CC=C4C[C@@H](O)CC[C@]4(C)[C@@H]3CC[C@]12C)C(C)C`: the max response with CRL-7250 is -16.3%; in the assay with HEK293, 3.5%; in the assay with HaCat [1] it was -3.88%; in the assay with KB-3-1, 2.61%; in the assay on NIH3T3, 3.97%. Besides, the Potency entry with MCC-13 and in the assay on MCC-26 was “inactive” in each case.

Turning to `O=C(O)C1=CO[C@@H](O[C@@H]2O[C@H](CO)[C@H](O)[C@H](O)[C@H]2O)[C@@H]2C(CO)=CC[C@H]12`, the max response is 1.58% in the assay with CRL-7250, -0.469% with HaCat [1], 7.89% in the assay on KB-3-1 and -17.7% in the assay on NIH3T3. Also, the call in the assay with HEK293 and with HEK293T was inactive. Moreover, the Potency result in the assay with MCC-13 and in the assay on MCC-26 was “inactive” throughout.

Values taken from PubChem BioAssay (NCATS).
